Measured values taken from PubChem BioAssay AID463173 (ICCB-Longwood Screening Facility, Harvard Medical School, 2010).
The whole screen tested about 52,000 compounds, of which about 4,300 (8.3%) were called active. No stated cut-off is given here; in the data, active means survival mostly below about 52% (no sharp cut-off); inactive means mostly above about 56%. The list comes from a sample in which actives are over-represented; it also holds similar structures and randomly drawn compounds.

These compounds were tested on DeltatarO mutant (assay: S. aureus survival, RN4220 and DeltatarO strains – OD600, teichoic acid synthesis inhibitors, primary screen (AID 463173)). Settings: S. aureus RN4220 wild type/DeltatarO growth, OD600, 18 h, hits give low values, screened at 18.75 µg/mL (by protocol).

Structure (SMILES) | survival
CCN1CCN(C(=O)c2ccc(S(=O)(=O)N(CC)CC)cc2)CC1 | 85% (inactive)
CCc1nnc2c(N3CCN(c4cccc(C(F)(F)F)c4)CC3)nc3ccccc3n12 | 108% (inactive)
COc1ccc(Cl)cc1Nc1cc(C)nc2nc(-c3ccccc3C)nn12 | 70% (inactive)
COc1ccc(S(=O)(=O)Nc2ccc3oc4c(c3c2)CCCC4)cc1 | 27% (active)
CC1CCc2onc(C(=O)N3CCN(c4cccc(C(F)(F)F)c4)CC3)c2C1 (stereo not given) | 37% (active)
CCCc1nn2c(=O)cc(COC(=O)c3ccc(NC(=O)COc4ccccc4)cc3)nc2s1 | 92% (inactive)
COc1ccc2c(=O)c(NC(=O)Nc3ccc(F)cc3F)c[nH]c2c1 | 92% (inactive)
COCCNc1ccc(-c2nc(-c3ccco3)no2)cc1[N+](=O)[O-] | 54% (inactive)
CCc1ccc(NC(=O)CC2C(=O)N(c3ccc(Cl)cc3)C(=O)N2Cc2cccs2)cc1 (stereo not given) | 60% (inactive)
Cc1ccc(NC(=O)c2cc(S(=O)(=O)NCCC3=CCCCC3)ccc2F)cc1F | 115% (inactive)
Cc1cccc(C)c1-n1ncc(C(=O)N2CCN(c3ccccn3)CC2)c1C1CCN(C(=O)OC(C)(C)C)CC1 | 81% (inactive)
Cc1ccc(NC(=O)c2nc(S(C)(=O)=O)ncc2N(Cc2ccco2)Cc2ccco2)cc1C | 50% (inactive)
O=C(CSc1nc2ccccc2nc1Cc1ccc(Cl)cc1)Nc1ccc2c(c1)OCO2 | 71% (inactive)
CN(Cc1ccccc1)S(=O)(=O)c1ccc(F)c(C(=O)Nc2cc(Cl)cc(Cl)c2)c1 | 87% (inactive)
CNC(=O)c1c(NC(=O)c2ccc(S(=O)(=O)N3CCC(C)CC3)cc2)sc2c1CCC2 | 131% (inactive)
CCOCCCNC(=O)c1[nH]c2cc(C)ccc2c1Sc1ccc(Cl)cc1 | 85% (inactive)
O=C(Nc1ccc(F)cc1F)C(Cc1ccccc1)N1Cc2ccccc2C1=O (stereo not given) | -4% (active)
CSc1ccc(C2c3c(oc4ccc(F)cc4c3=O)C(=O)N2c2ccc(C)cn2)cc1 (stereo not given) | 81% (inactive)
Cc1ccc(-n2c(C)nc3c(cnn3-c3ccccc3C)c2=O)cc1F | 120% (inactive)
CCC(=O)N1CCc2cc(Br)cc(S(=O)(=O)CCC(=O)N3CCN(c4ccccc4F)CC3)c21 | 80% (inactive)
Cc1ccc(S(=O)(=O)c2nc(-c3cccc(Br)c3)oc2N2CCCCCC2)cc1 | 45% (active)
CCOC(=O)c1ccc(N2C(=O)c3[nH]nc(-c4ccc(OC)cc4)c3C2c2cccc(O)c2)cc1 (stereo not given) | 57% (inactive)
Cc1ccc(CSCCNC(=O)CN(c2cccc(C)c2C)S(=O)(=O)c2ccccc2)cc1 | 52% (inactive)
COc1ccc(Cl)cc1NC(=O)CN1C(=O)C(C)(C)c2cc(S(=O)(=O)N3CCCCC3)ccc21 | 70% (inactive)
Cc1cccc(Cn2c(=O)n3nc(-c4ccccc4)nc3c3ccccc32)c1 | -16% (active)

Structure (SMILES) | survival
CCN1CCN(Cc2c(O)ccc3c(=O)c(Oc4ccccc4Cl)c(C(F)(F)F)oc23)CC1 | 90% (inactive)
CN1CCN(C(CNC(=O)C(=O)Nc2ccccc2)c2ccc3c(c2)OCO3)CC1 (stereo not given) | 67% (inactive)
Cc1cc(-c2ccc(S(=O)(=O)NCc3ccccc3Cl)s2)on1 | 128% (inactive)
Cc1ccc(-n2nc3c(=O)n(C(C)C(=O)NCc4ccccc4C)nc(C)c3c2C)cc1 (stereo not given) | 94% (inactive)
O=C(Cn1cc(SCc2ccccc2F)c2ccccc21)N1CCCCCC1 | 73% (inactive)
Cc1nc2sccn2c(=O)c1S(=O)(=O)Nc1ccc(N2CCN(C)CC2)cc1 | 106% (inactive)
CCCCN1CCc2nc(Nc3ccc(OC)cc3OC)ncc2C1 | 77% (inactive)
O=C(CSc1nc(=O)[nH]c2c1CCC2)NCc1ccc(Cl)cc1 | 67% (inactive)
CCOc1ccc(C=Nc2ccc3c(c2)ncn3C)cc1 | 96% (inactive)
COc1ccc(N(Cc2nnc3n2CCCCC3)C(=O)Nc2ccc(Cl)cc2)cc1Cl | 85% (inactive)
COc1ccc(C(=O)NCCn2cc(SCC(=O)Nc3cccc(C)c3)c3ccccc32)cc1 | 60% (inactive)
O=S(=O)(NCC(c1cccs1)S(=O)(=O)c1ccccc1)c1ccc(F)cc1 (stereo not given) | 46% (active)
CCOc1ccc2c(c1)c(=O)c(S(=O)(=O)c1ccccc1)cn2CC(=O)Nc1ccccc1OC | 70% (inactive)
CC(=O)Nc1ccc2nc(SCc3ccccc3)sc2c1 | 63% (inactive)
O=C(Cn1nc2c(cc1=O)CCCC2)Nc1ccc(F)cc1F | 118% (inactive)
Cc1cccc(-c2nc(CSCC(=O)N3CCN(c4cccc(C)c4C)CC3)c(C)o2)c1 | 8% (active)
Cc1cc(SCC(=O)Nc2nsc(-c3ccc(C(C)(C)C)cc3)n2)nc2ccccc12 | 13% (active)
Cc1ccc(C(C)C)c(OCC(=O)Nc2ccc(O)c(-c3nc4cc(Cl)ccc4o3)c2)c1 | 73% (inactive)
Cc1cc(C)c2c(=O)cc(C(=O)Nc3sc4c(c3C(=O)NCc3cccnc3)CCCC4)oc2c1 | 68% (inactive)
CC(C)c1ccc(-c2noc(C3CCCN(C(=O)Cc4cccs4)C3)n2)cc1 (stereo not given) | 40% (active)
CCCOc1ccc(-c2nonc2NC(=O)c2cc(OC)c(OC)c(OC)c2)cc1OCCC | 84% (inactive)
Cc1cccc(N2CCN(S(=O)(=O)c3ccc4oc(=O)c5ncn(C)c5c4c3)CC2C)c1 (stereo not given) | 77% (inactive)
O=C1C2=C(Nc3ccccc3SC2c2ccccc2C(F)(F)F)c2ccccc21 (stereo not given) | 24% (active)
CCOC(=O)c1ccc(NC(=O)c2nc(S(=O)(=O)Cc3ccccc3)ncc2Cl)cc1 | -2% (active)
COCCn1c(CCC(=O)Nc2ccc(C)c(Cl)c2)nc2cccnc21 | 84% (inactive)

Structure (SMILES) | survival
N#CC(C#N)=Cc1cn(CCOc2ccc3c(c2)OCO3)c2ccccc12 | 98% (inactive)
CN(C)c1ccc(NC(=O)CC(NCc2cccnc2)C(=O)O)cc1 (stereo not given) | 76% (inactive)
CCc1ccccc1NC(=O)Nc1c(C)n(C)n(-c2ccccc2)c1=O | 88% (inactive)
COc1ccccc1-c1noc(-c2ccc(NC3CCCC3)c([N+](=O)[O-])c2)n1 | 43% (active)
CCOc1ccccc1CNC(=O)CN(c1ccc(C)cc1)S(=O)(=O)N(C)C | 70% (inactive)
CNC(=O)c1c(NC(=O)/C=C/c2ccccc2)sc2c1CCC2 | 87% (inactive)
O=C(O)CSc1nc2ccccc2nc1N1CCCCC1 | 56% (inactive)
CCc1ccc(NC(=O)CSc2nc3nccnc3c(=O)n2CCc2c[nH]c3ccccc23)cc1 | 88% (inactive)
CC(C)c1ccc(S(=O)(=O)NCc2ccc3c(c2)CCN3C(=O)c2ccccc2)cc1 | 87% (inactive)
CN1CCC(OC(=O)COc2ccc(F)cc2)CC1 | 79% (inactive)
COc1ccc(-c2nc3ccccc3o2)cc1NC(=O)c1ccc(OCC(C)C)cc1 | 40% (inactive)
Cc1ccc(Cl)cc1NC(=O)c1ccc(NC(=O)N2CCSc3ncccc32)cc1 | 79% (inactive)
COCCCNC(=O)CSC1=Nc2ccccc2C2=NC(CCC(=O)NCc3ccccc3OC)C(=O)N12 (stereo not given) | 78% (inactive)
O=C(CSc1nc2c([nH]c3ccccc32)c(=O)n1-c1ccc(Cl)cc1)NC1CCCCC1 | 87% (inactive)
CCOC(=O)c1cc(S(=O)(=O)Nc2cc(OC)ccc2OC)[nH]n1 | 119% (inactive)
COc1ccc(-c2cc3ccc(O)c(CN4CCCC(C)C4)c3oc2=O)cc1 (stereo not given) | 79% (inactive)
CCC1CN(C(=O)Nc2cc(Cl)c(OC)cc2OC)c2ccccc2O1 (stereo not given) | 61% (inactive)
CCOC(=O)c1ccccc1NC(=O)c1sc2nc3n(c(=O)c2c1C)CCCC3 | 103% (inactive)
O=C(NCc1ccc(F)cc1)c1cc(-c2ccc(Cl)cc2)n[nH]1 | 85% (inactive)
CCN(CC)C(C)C#Cc1ccccc1 (stereo not given) | 95% (inactive)
CCOc1cccc2sc(NC(=O)c3ccc(S(=O)(=O)N4CCCCC4C)cc3)nc12 (stereo not given) | 37% (active)
Nc1ccc(Cc2nc3ccccc3[nH]2)cc1 | 86% (inactive)
Cn1c(=O)c2c(nc(Oc3ccc(C#N)cc3)n2Cc2ccc(Cl)cc2Cl)n(C)c1=O | 106% (inactive)
COc1cccc(N2CC(NC(=O)c3cccc(OC)c3OC)CC2=O)c1 (stereo not given) | 115% (inactive)
CCC(=O)N1CCCc2cc(S(=O)(=O)N3CCC(C(=O)NC4CCC(C)CC4)CC3)ccc21 (stereo not given) | 123% (inactive)

Structure (SMILES) | survival
CN(C)c1ccc(-c2nc(-c3cccs3)c(-c3cccs3)[nH]2)cc1 | 47% (active)
C/C=N/NC(=O)CSc1nc2ccccc2s1 | 96% (inactive)
COc1ccc(-n2nc3c(N4CCCC(C(=O)NCCc5ccccc5C)C4)nnc(C)c3c2C)cc1 (stereo not given) | 70% (inactive)
CCc1ccccc1NC(=O)CN(c1ccccc1OC)S(=O)(=O)c1ccc(C)cc1 | 36% (active)
CCCN1C2CCCC1CC(NC(=O)NC1CCCCC1)C2 (stereo not given) | 59% (inactive)
O=C1CN(C(=O)COc2ccc(Cl)cc2Cl)C(c2ccccc2)c2cc(F)ccc2N1 (stereo not given) | 88% (inactive)
Clc1ccc(-c2csc(=Nc3ccccc3)n2Cc2ccc3c(c2)OCO3)cc1 | 95% (inactive)
CCc1nnc(NC(=O)c2c(O)c3ccccc3[nH]c2=O)s1 | 84% (inactive)
COC(=O)c1cn(C(C)C(=O)NCc2ccco2)c2ccccc12 (stereo not given) | 91% (inactive)
Nc1nn(-c2ccccc2)nc1C(=O)OCc1ccccc1 | 58% (active)
CCOC(=O)c1cnc2ccc(C)cc2c1Nc1ccc(N(CC)CC)cc1 | -5% (active)
Cc1ccc(-c2n[nH]c3c2C(c2cccs2)N(c2ccc(Cl)cc2)C3=O)cc1 (stereo not given) | 62% (inactive)
Cc1ccc(S(=O)(=O)c2nc(-c3ccccc3F)oc2N2CCCCC2)cc1 | 32% (active)
CCn1cc2nc(SCc3cccc(Cl)c3)n(Cc3ccc(C)cc3)c(=O)c2n1 | 44% (inactive)
Cc1cn(C)c(CC(=O)Nc2cccc(Cl)c2C)c1C(=O)O | 99% (inactive)
CCOc1ccc(CN(CCc2ccc3c(c2)OCO3)Cc2cc(OC)c(OC)cc2OC)cc1 | 44% (inactive)
O=c1[nH]c(SCc2ccccc2)nc2c1CCCC2 | 57% (inactive)
CCOc1cc(-c2nc(-c3ccc(-c4ccc(C)cc4)nc3OC)no2)cc(OCC)c1OCC | 69% (active)
CCN(CC)C(=O)Cn1c(=O)n(Cc2ccc(C(=O)NCc3ccccc3Cl)cc2)c(=O)c2ccccc21 | 115% (inactive)
CCc1ccc(NC(=O)Cn2ccn(-c3ccc(OC)cc3)c(=O)c2=O)cc1 | 67% (inactive)
CC(C)(C)OC(=O)N1CCC(c2c(C(=O)NCc3ccco3)cnn2-c2ccc(F)cc2)CC1 | 88% (inactive)
CCOc1cc(C(=O)OCc2cc(=O)n3nc(CC)sc3n2)cc(OCC)c1OCC | 87% (inactive)
CN(Cc1ccco1)S(=O)(=O)c1nnc(NC(=O)c2cccc(Cl)c2)s1 | 5% (active)
COc1ccc(NC(=O)CCCc2nc(-c3ccco3)no2)c(OC)c1 | 107% (inactive)
COc1cccc([C@H]2Nc3ccc(S(=O)(=O)Nc4cc(C)ccc4C)cc3[C@H]3C=CC[C@H]32)c1 | 52% (inactive)
